Most compounds without a hit are left out; they make up all but 1.4% or so of the library.
Sa RN4220 lethal: S. aureus RN4220 growth inhibition; 330,000 tested, 0.33% active; OD600, 16 h; inhibition, % (test concentration not listed); in the data active = inhibition above about 85%
PriA SSB inh: blocks PriA binding to SSB C-terminal tail; inhibition, % at 33 µM; 430,000 tested, 0.6% active; AlphaScreen SSBct-PriA binding, biotinylated peptide; in the data active = inhibition mostly above about 37%, no sharp cut-off; inactive = mostly below about 20%
Mtb hypoxia inh: inhibitors of hypoxia-regulated fluorescent reporter in Mycobacterium tuberculosis. M. tuberculosis hypoxia-regulated fluorescent reporter, fluorescence. fluorescence inhibition, % (test concentration not listed). 300,000 tested, 0.1% active. AID 1159583; in the data active = fluorescence inhibition mostly above about 23%, no sharp cut-off; inactive = mostly below about 17%
CCHF vOTU inh: blocks the CCHF virus ovarian tumor domain protease | 370,000 tested, 0.55% active | inhibition, % at 11.5 µM | CCHFV vOTU protease, Pep-AMC fluorescence | AID 651958; in the data active = inhibition above about 30%
Sa ugtP lethal: growth inhibition of S. aureus ugtP deletion strain; 330,000 tested, 0.54% active; AID 1259309; growth inhibition, % (no concentration beside the values); S. aureus RN4220 ugtP deletion, OD600 growth, 16 h; in the data active = growth inhibition above about 68%
A number is an active result; - = inactive; . = no result given; ! = not active in a repeat.

SMILES	Sa RN4220 lethal	PriA SSB inh	Mtb hypoxia inh	CCHF vOTU inh	Sa ugtP lethal
CS(=O)(=O)N1N=C(c2cccs2)CC1c1ccc2nccnc2c1 (centres undefined)	.	62.0	.	.	.
Cc1onc(-c2ccccc2Cl)c1C(=O)NCC(O)(c1ccccc1)C(F)(F)F (centres undefined)	.	-	.	.	.
c1ccc(-c2nnc(-c3ccccn3)nc2-c2ccccc2)cc1	.	-	.	.	.
CCN(CC)c1ccc(S(=O)(=O)N2CCOCC2)cc1NC(=O)CSc1nncs1	-	-	-	.	-
CCCCNC(=O)C1CCCN1C(=O)Nc1cccc(C)c1 (centres undefined)	.	.	.	-	.
COc1cccc(/C=C2\Oc3cc(OCC(=O)N4CCOCC4)ccc3C2=O)c1	.	-	.	.	.
O=C(O)c1cccc(NC2=C(Cl)C(=O)c3ccccc3C2=O)c1	-	-	-	-	-
CCSc1ccccc1C(=O)Nc1nnc(Cc2cccs2)o1	.	40.0	.	.	.
Cc1nc(C(=O)N2CCC(Oc3nccnc3C#N)C2)cs1 (centres undefined)	.	-	.	.	.
Cc1ccccc1Nc1oc2c(c1-c1cccc([N+](=O)[O-])c1)c(=O)n(C)c(=O)n2C	.	-	.	.	.
O=C(O)c1cccc(NC(=S)N/N=C/c2ccccc2OCc2cccc(Br)c2)c1	.	.	.	-	.
COc1ccc(Nc2cccc3ccccc23)cc1	-	49.7	-	-	-
COc1ccc2c(c1)C(=NN)c1cc(OC)ccc1-2	-	47	-	-	-
Cn1nc(C(F)(F)F)c(C=NOCc2c(Cl)cccc2Cl)c1Cl	-	-	-	.	92.6
CN(c1ccccc1)S(=O)(=O)c1ccc(C(=O)Nc2nnc(-c3ccc(F)cc3)o2)cc1	99.6	-	-	.	99.9
Cc1ccc(S(=O)(=O)N=C(c2ccc(F)cc2)N2CCCCC2)cc1	-	-	-	.	-
C/C(CC(C)C)=N/Nc1ccc([N+](=O)[O-])cc1[N+](=O)[O-]	.	.	.	-	.
O=C1CCSCC(C(=O)NCCc2ccc(F)cc2)N1 (centres undefined)	.	-	.	.	.
Cc1ccccc1-c1nc(C#N)c(N2CCCCC2)o1	-	59.4	-	-	-
Cn1cc(/C=C/c2cc[n+](C)cc2)c2cc(Cl)ccc21	-	-	35.4	-	-
O=C(C1CCC1)N(Cc1cccnc1)c1nc2ccc(Cl)cc2s1	.	-	.	.	.
NNC(=O)COc1ccc(Cl)cc1	.	-	.	.	.
N#CC(=NNc1cccc(Cl)c1)C(=O)c1ccccc1	100.1	-	-	.	100.0
FC(F)Sc1ccc(NC(=S)NC(c2ccccc2)c2ccccc2)cc1	99.3	-	-	-	100.3
CCCCn1c(NS(=O)(=O)c2ccc(Cl)cc2)c(C(=O)OCC)c2nc3ccccc3nc21	.	67.9	.	.	.
SMILES	Sa RN4220 lethal	PriA SSB inh	Mtb hypoxia inh	CCHF vOTU inh	Sa ugtP lethal
O=C1NC(=S)S/C1=C\c1ccccc1F	.	-	.	.	.
Cc1cc(C)c2nc(N(CCN(C)C)C(=O)c3ccc4ccccc4c3)sc2c1	-	38.0!	-	-	-
COc1ccccc1-c1cc(C(F)(F)F)nc(N2CCCC2)n1	-	-	-	-	86.0
O=C(c1cnc2ccc(F)cc2c1Nc1ccc(OCc2ccccc2)cc1)N1CCSCC1	.	-	.	.	.
O=C(Cc1ccccc1Cl)Nc1ccc(S(=O)(=O)Nc2nccs2)cc1	-	-	-	-	-
CCc1ccnc(C(=O)Nc2nnc(CC)s2)c1	.	102.5	.	.	.
Fc1ccc(CO/N=C/C2=C(Cl)c3ccccc3CC2)cc1	.	.	.	-	.
O=C(CSc1nnc(-c2cccnc2)o1)NCc1ccc(F)cc1	.	-	.	.	.
CCc1ccc(-c2ccc(/C=C3/SC(=S)N(CCCC(=O)O)C3=O)o2)cc1	.	-	.	.	.
O=C1C(=O)N(CCN2CCOCC2)C(c2ccccn2)C1=C(O)c1ccc(Cl)cc1 (centres undefined)	.	-	.	.	.
CCSc1nnc(NC(=O)c2ccccn2)s1	-	86.4	-	-	-
COc1ccc(Nc2nc(NC(C)(C)C)nc(N3CCOCC3)n2)c(OC)c1	-	-	-	-	-
Nn1cnnc1NN=Cc1cccc(Cl)c1Cl	-	-	-	.	-
O=c1c2c(nc(SCc3ccccc3F)n1CCc1ccccc1)CCS2	.	-	.	.	.
O=C(CC1CCCCC1)NCCCn1nc(-c2ccc(Cl)cc2)ccc1=O	.	-	.	.	.
COCCN(Cc1ccncc1)C(=O)C1CC(=O)N(c2ccc(Cl)cc2)C1 (centres undefined)	.	-	.	.	.
CS(=O)(=O)Nc1cccc(C2=NN(C(=O)c3ccco3)C(c3ccccc3F)C2)c1 (centres undefined)	.	58	.	.	.
O=C(CCNC(=O)c1ccc(Cl)cc1)NC1CCCCCC1	-	-	-	-	-
COC(=O)Cn1c(=NC(=O)c2ccc([N+](=O)[O-])s2)sc2cc(Br)ccc21	99	.	-	.	97
COC(=O)c1ccc(CSc2nc(C)cc(C(F)(F)F)n2)cc1	.	38	.	.	.
CCOc1ccccc1C(=O)NCCCn1nc(-c2ccc(Cl)cc2)ccc1=O	.	-	.	.	.
Cc1nnc(NN=Cc2ccccc2F)n1N	-	-	-	.	-
CC(=NNC(=S)N1CCN(c2ccccn2)CC1)c1nccs1	.	92.0	.	.	.
CCN(CC)C(=O)Cn1cc(S(=O)(=O)Cc2cccc(C(F)(F)F)c2)c2ccccc21	.	-	.	.	.
N=c1c2c(n(Cc3ccc(Br)cc3)c3c1CCC3)CCCC2	-	-	-	-	99.4
SMILES	Sa RN4220 lethal	PriA SSB inh	Mtb hypoxia inh	CCHF vOTU inh	Sa ugtP lethal
O=C(CC1CC=CCC(Cc2ccc(F)cc2)C(=O)OCCNC1=O)NCCO (centres undefined)	-	.	-	.	-
N#CC(=NNc1cccc(C(F)(F)F)c1)C(=O)c1csc(-c2cccnc2)n1	-	-	44	.	-
COCCN1C(=O)C(=O)C(=C(O)c2ccc(S(=O)(=O)N3CCOCC3)cc2)C1c1ccc(O)cc1 (centres undefined)	.	-	.	.	.
CCc1nnc(NC(=O)c2ccc(S(=O)(=O)N(C)Cc3ccccc3)cc2)o1	-	-	-	-	-
Cc1ccc(C)c(CC(=O)Nc2nnc(-c3ccno3)o2)c1	.	56	.	.	.
CCCN1CCCc2cc(CCNS(=O)(=O)CCc3ccc(OC)cc3)ccc21	.	60	.	.	.
Cc1ccc(N(C)C)cc1	.	.	.	-	.
O=C(Cn1nc(Cc2ccncc2)c2ccccc2c1=O)N1CCc2ccccc2C1	-	-	.	65.9	-
CN(CC#CCNC(=O)c1ccc(F)cc1)Cc1ccccc1	.	-	.	.	.
COc1c(N2CC3CCCNC3C2)c(F)cc2c(=O)c(C(=O)O)cn(C3CC3)c12 (centres undefined)	101	.	.	.	100
Cc1cccc(S(=O)(=O)NN=c2sc3ccccc3n2C)c1	-	-	-	.	-
Nc1c(C(=O)Nc2nc3ccccc3s2)sc2nc(-c3cccs3)ccc12	-	-	-	.	99
Cn1c(-c2ccccn2)nn(CCNC(=O)C2(c3ccc(Cl)cc3)CCCC2)c1=O	.	-	.	.	.
CCC(C)Sc1cc(-c2nc3ccccn3c2NC2CCCCC2)ccc1OC (centres undefined)	100.1	-	-	-	98.8
NC(=NOC(=O)Cc1ccc([N+](=O)[O-])cc1)c1ccccn1	-	41.8	-	.	-
COc1ccc(N2CCCS2(=O)=O)cc1N	.	-	.	.	.
COc1cnc(-c2ccccn2)nc1OC	.	112.0	.	.	.
COc1ccc(NC(=O)NC(C)(C(F)(F)F)C(F)(F)F)cc1	-	-	.	-	-
O=C(NC(=S)NNC(=O)c1ccccc1O)c1cccnc1	-	62	-	-	-
Cc1ccc(-n2c(C)cc(C=NNC(N)=S)c2C)cc1	-	-	.	.	-
COc1cc([N+](=O)[O-])ccc1NC(=O)CSc1cccc2cccnc12	.	-	.	.	.
CCCN1CCCc2cc(CCNS(=O)(=O)Cc3cccc(Cl)c3)ccc21	.	55	.	.	.
Cc1cccc(/C=C/C(=O)c2cc(Br)ccc(=O)c2O)c1	99	-	.	-	99

Source: PubChem
